Reference: PubChem BioAssay (NCI)
The panel holds about 83,000 compounds, 20% with a hit somewhere; the sample as a whole holds those more often.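 48-hour exposure, single concentration, 96-well plates; percent growth endpoint where 0 means no net growth. Active: below 10.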 Active and inactive are the calls of the source.

Each molecule was assayed on MDA-MB-468 breast (assay: NCI-60 one-dose screen, 48 h (100 = growth as untreated, 0 = no growth, -100 = all killed)). Details: 10 µM unless noted.

For `COc1ccc(C2CCCCC2=O)cc1` (stereo not drawn), which growth is on record?
Its growth is 109% (inactive).

How did the growth turn out when `FC(F)(F)c1cccc(Nc2nc3ccccc3nc2Nc2cccc(C(F)(F)F)c2)c1` was run?
Its growth is -12.9% (active).

Which growth does the source give for `CCN(CC)CCOc1ccc(C(=C(C)c2ccc(OC)cc2)c2ccc(OCCN(CC)CC)cc2)cc1` here?
The growth was -70.1% (active).

For `Cc1ccc(S(=O)(=O)CCCl)cc1`, which growth is on record?
Its growth is 118% (inactive).

Which growth does the source give for `CCCCc1n(Cc2ccc3ccccc3n2)cc[n+]1Cc1ccc2ccccc2c1` here?
The growth was -31.4% (active).

How did the growth turn out when `NC1=C(Cl)C(=O)c2ccc(S(N)(=O)=O)cc2C1=O` was run?
Its growth is -92.4% (active).

Which growth does the source give for `O=C(Nc1ccc(N2CCNCC2)cn1)c1[nH]ncc1Nc1ncnc2sccc12` here?
Its growth is -59.5% (active).

For `COc1ncc(-c2ccc3ncnc(Nc4cccc(Cl)c4)c3c2)cc1NS(=O)(=O)CCN1CCOCC1`, which growth is on record?
Its growth is -52.8% (active).

How did the growth turn out when `COC(=O)c1c2c(c[n+]([O-])c1C)C(=O)C(NCc1ccccc1)=CC2=O` was run?
The growth was -57.7% (active).

With `CCCCCCNC(=O)Oc1ccc(/C(=C(\C)c2ccc(OC)cc2)c2ccc(OCCN(C)C)cc2)cc1` as the molecule, how does the growth read?
The growth was 95.4% (inactive).

With `CCCCCCCCCCCCCC[n+]1ccc2c(C)c3c(c(C)c2c1)c1cc(O)ccc1n3CC` as the molecule, how does the growth read?
Its growth is -63.6% (active).

With `O=C1OCC2=C1C(c1cccc(Br)c1)c1cc3c(cc1N2CCO)OCCO3` (stereo not drawn) as the molecule, how does the growth read?
The growth was 24.7% (inactive).

For `CCCCCCCC(=O)SCC/C=C/[C@@H]1CC(=O)NCc2nc(cs2)C2=N[C@@](C)(CS2)C(=O)N[C@@H](C(C)C)C(=O)N1`, which growth is on record?
The growth was 40.7% (inactive).

With `CCCNC(=S)N/N=C(\C)c1ccccn1` as the molecule, how does the growth read?
Its growth is -26.3% (active).

`COC1=CC(c2ccc[nH]2)=N/C1=C\c1[nH]c(C)c(C(=O)CCCCCCCCC(=O)O[C@H]2CC[C@H]3C4CCc5cc(O)ccc5C4CC[C@]23C)c1C` (stereo partly drawn) was tested. Which growth did it give?
Its growth is 37.5% (inactive).

For `CNc1nc(C)c(-c2nc(Nc3cccc(S(N)(=O)=O)c3)ncc2F)s1`, which growth is on record?
The growth was -38.3% (active).

Which growth does the source give for `COc1ccc(C(C#N)=C2C=CC(=NO)C=C2)cc1` here?
The growth was -7.26% (active).

For `CCCCCCCCCCCCCCCCCCOc1ccccc1CC(=O)OCC[N+]1(C)CCOCC1`, which growth is on record?
Its growth is 51.9% (inactive).

How did the growth turn out when `COc1ccc2c(c1)c(-c1nc(-c3cn(C)c4ccncc34)cs1)cn2C` was run?
The growth was -28.4% (active).

With `CCOC(=O)c1c(C)c2c(n1C)CSc1cc(C(=O)c3ccccc3)c(=O)[nH]c1-2` as the molecule, how does the growth read?
The growth was 96.6% [100 µM] (inactive).

For `CCN1CCN(Cc2cn(-c3ccc(S(N)(=O)=O)cc3)nn2)CC1`, which growth is on record?
The growth was 99.7% (inactive).

How did the growth turn out when `C/C(=N\NC(=S)Nc1ccccc1)c1ccccn1` was run?
Its growth is -10.2% (active).

`CS(=O)(=O)c1ccc(C(=O)N/N=C/c2ccccc2Cl)cc1` was tested. Which growth did it give?
Its growth is 96.1% (inactive).

For `Nc1ccc(-c2nc3cc(Oc4ccc(Oc5ccc6[nH]c(-c7ccc(N)cc7)nc6c5)cc4)ccc3[nH]2)cc1`, which growth is on record?
Its growth is 90.3% (inactive).

`O=C(O)C1CCCCN1c1nc(Cl)nc(Cl)n1` (stereo not drawn) was tested. Which growth did it give?
The growth was 102% (inactive).

For `c1ccc(Cc2ccccc2)cc1`, which growth is on record?
The growth was 92.9% (inactive).

Which growth does the source give for `COc1ccc(OC)c(NC(=O)c2sc3nc4c(cc3c2N)C(=O)CCC4)c1` here?
Its growth is 37.5% (inactive).

Which growth does the source give for `COc1cc(N2CCC(N(C)C)CC2)ccc1Nc1ncc(Cl)c(Nc2ccccc2P(C)(C)=O)n1` here?
Its growth is -38.3% (active).
